Data published in PubChem BioAssay (NCATS).
Inconclusive results are not listed. Unmarked numbers belong to inactive results. Active and inactive are the calls of the source. Calls come from the whole dose curve; as a rule, active = well fitted cell-killing curve with a large enough effect; inconclusive = small, poorly fitted or top-dose-only effect; inactive = flat fitted curve, though single readings scatter. *1 amine or outer side, *2 acyl side, *3 side chain or, on linkers, in order; H or OH if unused. Where a SMILES comes first, the peptide text is derived from it. Bridges are numbered along the chain shown (N, C = ends). [ ]: non-standard residue; d: D form. The star is where a group is joined. ξ: configuration not given here. X10 = NC1=NCCC(C(N[*:1])C(=O)[*:2])N1; ΔAla(3-NHCONH2) = NC(=O)NC=C(N)C(=O)O; pGlu = O=C1CC[C@@H](C(=O)O)N1; ξβ3hOrn = NCCCC(N)CC(=O)*; Dap = NC[CH](N)C(=O)O

Test: qHTS of pediatric cancer cell lines to identify multiple opportunities for drug repurposing: Primary screen for Rh18 cells (AID 1347102); note: nearly all actives have a fitted effect of over 65% in size
Settings: Rh18 rhabdomyosarcoma viability, CellTiter-Glo luminescence, 48 h; series mostly up to 46 µM; activity change, negative = cytotoxic: at the top concentration
Source text: Drug repurposing or repositioning has been offered as a strategy for drug development in oncology programs. This approach has special potential for childhood cancers and other rare or orphan diseases, where the expected return on new drug development has been a disincentive to pharmaceuticals.
In this project we exploit the poly-pharmacology of drugs to discover new indications via phenotypic screening of a panel of 19 well-characterized cell lines derived from solid tumors seen in children and adolescents. The goal is to identify approved drugs with previously unrecognized anticancer properties that has the potential to reveal new mechanisms and biological processes involved in carcinogenesis or drug resistance. We employed a titration-based paradigm (quantitative high-throughput screening or qHTS), where all compounds were tested at multiple concentrations for their effect on cell viability. Concentration-response curves (CRCs) were derived directly from the primary screen, and both potency and efficacy values were used to identify compounds with robust bioactivity profiles. We screened the NIH Chemical Genomics Center (NCGC) Pharmaceutical Collection (NPC) and Mechanism Interrogation Plate (MIPE) small molecule collections of approved and investigational compounds against these cell lines; and measured metabolically active cells after 48 hours of compound treatment as a proxy for cell viability.
Assay Submitter: Nathalia J. Martinez, National Center for Advancing Translational Sciences, National Institutes of Health, Rockville, MD, USA; email: natalia.martinez@nih.gov
[1] Shen, M et al. Quantitative high-throughput phenotypic screening of pediatric cancer cell lines identifies multiple opportunities for drug repurposing. Oncotarget 2017 Dec 19;9(4):4758-4772. PMID 29435139.
The cells were obtained from University of North Carolina (UNC), Pediatric Preclinical Testing Program (PPT), and Coriell Institute (CI).
qHTS cell viability assay:
Cells were assayed in growth media at a density of 500-1,000 cells/well. Five microliters of cells were dispensed into 1,536-well, white, solid-bottom, TC-treated plates (Greiner Bio One) using a multidrop dispenser and incubated at 37 degrees C, 5% CO2, under a humidified atmosphere for 5 hours. Twenty-three nanoliters of compounds and controls (neutral control DMSO or positive control bortezomib at final concentration of 2.3 µM) were subsequently transferred by Kalypsys pintool. For primary screens, the MIPE collection was tested at 11-point dilutions (final concentrations range from 0.78 nM to 46 µM) and the NPC collection at 8-point dilutions (final concentrations range from 0.59 nM to 46 µM). Compounds tested in follow-up screens were assayed at 11-point dilutions. Cells were incubated for 48 hours, followed by addition of 3 µL of CellTiter-Glo (Promega). After a 15 min incubation at room temperature, samples were analyzed for luminescence intensity using a ViewLux High-throughput CCD imager equipped with clear filters.
% is set by controls: 0 for no effect and ±100 for the full control effect; potency is the fitted concentration of half-maximal effect.

In order of rising “activity change, negative = cytotoxic” value:
1. O=C1Nc2ccccc2C1(c1ccc(O)cc1)c1ccc(O)cc1  -27%
2. CCOC(=O)N1CCC(n2c(=O)[nH]c3cc(Cl)ccc32)CC1  -13.9%
3. Cc1cccc(OCC(O)CNC(C)(C)C)c1C (stereo not given)  -7.13%
4. COc1c(N2C[C@@H]3CCCN[C@@H]3C2)c(F)cc2c(=O)c(C(=O)O)cn(C3CC3)c12  -6.9%
5. COc1ccc2nc(SCc3ncc(C)c(OC)c3C)[nH]c2c1  -5.56%
6. C[C@@H]1CCC[C@H](C)N1CCCC(O)(c1ccccc1)c1ccccn1 (stereo not given in full)  -1.72%
7. CN1CC(=O)N2[C@H](c3ccc4c(c3)OCO4)c3[nH]c4ccccc4c3C[C@@H]2C1=O  -1.47%
8. COC(=O)C1=C(C)NC(C)=C(C(=O)OCCc2ccc(N3CCN(C(c4ccccc4)c4ccccc4)CC3)cc2)C1c1cccc([N+](=O)[O-])c1 (stereo not given)  -0.767%
9. COC(=O)c1cc(S(N)(=O)=O)ccc1OC  -0.524%
10. CCCC(CCC)(C(=O)OCC)C(=O)OCC  1.42%
11. Cc1onc(-c2ccccc2)c1C(=O)Cl  1.94%
12. CN(C)CCN1CCN(c2cccc(Cl)c2)C1=O  2.02%
13. CCCCC(=O)OCC(=O)[C@H]1[C@H](C)C[C@H]2[C@@H]3C[C@H](F)C4=CC(=O)C=C[C@]4(C)[C@@]3(F)[C@@H](O)C[C@@]21C  3.79%
14. CCCCCC1Nc2cc(C(F)(F)F)c(S(N)(=O)=O)cc2S(=O)(=O)N1 (stereo not given)  3.86%
15. OCCc1ccccc1  4.19%
16. O=C1NC(c2ccccc2)(c2ccccc2)C(=O)N1COP(=O)(O)O  4.65%
17. CCCCCN(CCCOC)C(=O)C(CCC(=O)O)NC(=O)c1ccc(Cl)c(Cl)c1 (stereo not given)  4.79%
18. CCOC(=O)C(=O)CCCCCCl  5.68%
19. Nc1ccc([N+](=O)[O-])c(C(F)(F)F)c1  6.12%
20. CCOC(=O)c1cc(=O)c2c(OCC(COc3cccc4oc(C(=O)OCC)cc(=O)c34)OC(=O)[C@@H](N)CCCCN)cccc2o1  6.76%
21. O=C(O)CCC(=O)OC[C@@H](NC(=O)C(Cl)Cl)[C@H](O)c1ccc([N+](=O)[O-])cc1  6.81%
22. CO/N=C(/C(=O)N[C@@H]1C(=O)N2C(C(=O)O)=C(Cn3nnc(C)n3)CS[C@H]12)c1csc(N)n1  6.92%
23. CO[C@]1(NC(=O)CSC(F)F)C(=O)N2C(C(=O)O)=C(CSc3nnnn3CCO)CO[C@H]21  8.1%
24. C#Cc1ccc(-c2ccccc2F)cc1  8.51%
25. CC(C)OP(=O)(CP(=O)(OC(C)C)OC(C)C)OC(C)C  8.55%
26. Cc1ccc2ccc(Cl)cc2n1  10.2%
27. CC(C)CCCC(C)NCCC(C)C (stereo not given)  10.2%
28. COc1ccccc1OCC1CNC(=O)O1 (stereo not given)  10.7%
29. CNC(=O)c1cnn(-c2nc(N)c3ncn([C@@H]4O[C@H](CO)[C@@H](O)[C@H]4O)c3n2)c1  13.8%
30. CN(CC1(C)CCCO1)S(=O)(=O)c1ccc(Cl)c(S(N)(=O)=O)c1 (stereo not given)  14%
31. O=C(Oc1ccccc1)c1ccccc1O  14.5%
32. CCNC(=O)[C@@H]1CCCN1C(=O)[C@H](CCCN=C(N)N)NC(=O)[C@H](CC(C)C)NC(=O)CNC(=O)[C@H](Cc1ccc(O)cc1)NC(=O)[C@H](CO)NC(=O)[C@H](Cc1c[nH]c2ccccc12)NC(=O)[C@H](Cc1cnc[nH]1)NC(=O)[C@@H]1CCC(=O)N1 ([pGlu]HWSYGLRP-NHEt)  15.9%
33. O=C(O)C1CCC1  16.9%
34. COC(=O)/C=C(/C)N  20.4%
35. CC(=O)O[C@H]1CC[C@@]2(C)C(=CC[C@@H]3[C@@H]2CC[C@]2(C)C(C(C)=O)=CC[C@@H]32)C1  22.2%
36. Cc1ccc(O)cc1  23.2%

`NCCCC(N)CC(=O)NCC1NC(=O)C(CO)NC(=O)C(N)CNC(=O)C(C2CCN=C(N)N2)NC(=O)C(=CNC(N)=O)NC1=O` (stereo not drawn) (H-[Dap]S[Dap](ξβ3hOrn)[ΔAla(3-NHCONH2)][X10]; lactam 1-C; configuration not given here) showed an activity change, negative = cytotoxic of 6.67% [at 0.597 µM].

With `CCCCCCCCCCCCCCCC[n+]1ccccc1` the Potency was 7.5 µM (active).
With `CCCCCCCCCCCCCCCC[N+](C)(C)Cc1ccccc1` the Potency was 11.9 µM (active).

For `COC(=O)c1c(Cl)c(Cl)c(C(=O)OC)c(Cl)c1Cl`, the “activity change, negative = cytotoxic” value was 11.2% [at 92.7 µM].
